# Results from the supplement of paper PMC10477191.
# ± gives the standard deviation of the averaged measurements.
# Test system: Drosophila virilis antennal basiconic sensillum AB5
# Test: odor-evoked OSN spike response (post minus pre-stimulus); higher = stronger neuronal excitation
# Conditions: odor dilution: 10^-4
# Experimental: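 Single sensillum recordings from antennal basiconic sensilla of D. virilis. A 500 ms pulse of odorant (10^-4 in mineral oil or DMSO) was delivered; the response is the change in spike frequency between the 1 s pre- and post-stimulus windows (spikes/s).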
row,SMILES,odor-evoked OSN spike response [spikes/s]
1,"COc1cccc(OC)c1O [Phenol, 2,6-dimethoxy- (powder)]",54 ± 20
2,COC(=O)c1ccccc1 [methyl benzoate],49.2 ± 8.7
3,CCCCCOC(C)=O [pentyl acetate],65.7 ± 11
4,CC(=O)OC/C=C(\C)CCC=C(C)C [geranyl acetate],81 ± 11
5,CC(=O)c1ccccc1 [Acetophenone],65.7 ± 8.1
